# Bioassay records from PubChem.
# KDM5B inh: inhibitors of human KDM5B histone demethylase; Q9UGL1; KDM5B demethylase, FDH-coupled NADH fluorescence (FDH is formaldehyde dehydrogenase); Potency, µM (doses to about 57.7 µM), most hits filed as inhibitors; 220,000 compounds, 2.6% hits; AID 1347165; active = well fitted inhibition curve with a large enough effect; also: 0% is about no effect; nearly all actives have a fitted effect of over 70% in size
#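 qHTS format, multiple compound concentrations. Buffer 50 mM HEPES pH 7.5/0.01% Tween-20; 200 nM KDM5BΔAP final; 10 min compound preincubation; substrate-mix levels 12.5 µM peptide, 25 µM α-KG, 0.25 mM NAD⁺; 30 min RT; ΔRFU.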
# * hit, by the source's call; i = inactive; ! = repeats disagree. This is one part of a sample in which hits are shown more often than they occur. Potency is read from the fitted curve at half-maximal effect.
SMILES,KDM5B inh
CNC(=O)[C@@H](c1ccc(OC)cc1)N1CCC[C@H]1C(=O)NCC1CCCCC1,i
CN1Cc2cccn2CC1CNC(=O)c1cnn(C)c1 (stereo not given),22.4µM*
Cc1ccc(NC(=O)c2ccc(C(F)(F)F)cc2)c(F)c1,i
CN1CCC(C(=O)N2Cc3ccccc3CC3(CCCN(Cc4ccccn4)C3)C2)CC1 (stereo not given),i
O=C(NC1CCN(c2cc(-c3ccccc3)[nH]n2)C1)c1ccccc1Cl (stereo not given),i
CCN(C(=O)COC(=O)c1ccc2ccccc2n1)c1ccccc1,i
O=C(Nc1cccnc1)c1nc2c(o1)CCN(Cc1ccc(F)cc1F)CC2,i
O=C(CCC[C@H]1NC[C@@H]2CC1CN(Cc1ccccc1)C2)NCCCc1ccccc1,7.08µM*
O=C(NCc1ccc(F)cc1)C1c2ccccc2C(=O)N(Cc2ccccc2)C12CCCC2 (stereo not given),i
O=c1[nH]c(N2CCOCC2)nc2c1CCN(Cc1cccc(Cl)c1)CC2,i
CC1CCN(c2ccc(-c3cccc(N)c3)nn2)CC1,i
O=C1CN(C(=O)c2cnc3ccccn3c2=O)CCN1Cc1ccc(F)cc1,28.2µM*
C[S+](=O)([O-])c1ccc(-c2nc(C(=O)NCc3cccnc3)n3ccccc23)cc1,i
O=C(Cc1cccc(F)c1)N1CCN(C(=O)c2nnn3c2COC(c2ccccc2)C3)CC1 (stereo not given),i
COc1ccc(-c2cc(C(=O)NCC[S+](C)(=O)[O-])c3c(c2)N(C)CCO3)cn1,31.6µM*
CC(C)N1CCCC2(CCN(C(=O)c3cn[nH]c3-n3cnnn3)C2)C1=O (stereo not given),i
O=C(C1Cn2cccc2C(=O)N1Cc1ccccc1)N1CCN(c2ncccn2)CC1 (stereo not given),17.8µM*
O=C(NCc1cccs1)c1ccc2c(c1)OCCCO2,i
COc1ccccc1N1CCCc2ncc(C(=O)N3CCCC[C@@H]3Cc3ccccc3)cc21,25.1µM*
Cn1cc(CN2Cc3c(cc(N4CCOCC4)nc3-c3cccc(F)c3)C2=O)cn1,35.5µM*
COc1ccc(C2Cn3nnc(-c4nc(-c5ccc(F)c(F)c5)no4)c3CO2)cc1 (stereo not given),i
Cc1cccc(-c2ncc(CN(C)Cc3cccc4ncccc34)cn2)c1,i
Cc1ccc(NC(=O)CCNc2cnc3cnccn23)cc1F,22.4µM*
COC1CCN(C(=O)c2cccc(S(=O)(=O)N3CCC(C#N)CC3)c2)C1 (stereo not given),i
CN(Cc1cccs1)C(=O)c1cc(-c2ccncc2)nc2ccccc12,i
SMILES,KDM5B inh
COc1cccc(CNC(=O)Cn2c(=O)c3c(ncn3C)n(C)c2=O)c1,i
CCN(CC)c1cc(CCC(=O)NCc2ccccc2OC)ccn1,25.1µM*
CCCOC1CCCN(C(=O)c2ccc3nc(-c4ccc(F)cc4)cn3c2)C1 (stereo not given),28.2µM*
COc1ccc(OC)c(S(=O)(=O)Nc2ccc3c(c2)CCCN3C(=O)c2cccnc2)c1,i
COc1ccc(C(=O)Oc2cc(C)c(Cl)cc2C(C)C)cc1,i
N#Cc1cccc(C(=O)N2CCCN(S(=O)(=O)c3ccccc3)CCC(=O)NCC2)c1,i
O=C1c2cc(N3CCOCC3)nc(-c3cnc4[nH]ccc4c3)c2CN1CC1CC1,12.6µM*
CCn1nnc2cc(C(=O)Nc3nc(-c4ccc5c(c4)CC(=O)N5)cs3)ccc21,i
COC(CNC(=O)CC(C)C)c1ccccc1 (stereo not given),i
CC(C)CCN1CC2(Cc3ccccc3NC2=O)C1,i
O=C(Cc1ccccc1Cl)N1CCC[C@H]1c1nc(-c2ccc(F)cc2)no1,i
COc1cc(-c2nc(-c3c(C)noc3C)cc3c2cc(C)n3C)ccn1,i
Cc1ccc(C(=O)N2CCC(CCC(=O)NCCc3c[nH]c4ccccc34)CC2)cc1,i
Cc1ccc(C(=O)NC2CCCN(c3cc(-c4ccccc4)[nH]n3)C2)cn1 (stereo not given),i
Cc1ccc(-c2cc(C(=O)NCCC(c3ccccc3)c3ccccc3)c3ccccc3n2)cc1,i
COc1ccccc1OCCNC(=O)c1cn2ccnc(-c3ccccc3)c2n1,i
CCCC1(CO)CCCN(Cc2ccc(OCC(=O)N3CCCC3)cc2)C1 (stereo not given),i
COc1ccc(C(=O)C(C)OC(=O)Cc2ccc(OC)c(F)c2)cc1 (stereo not given),i
CCc1nc2c(cnn2-c2ccc(C)cc2)c(=O)n1-c1ccc(OC)c(Cl)c1,i
COCCCNC(=O)Cc1cccn1-c1ccc(F)cc1,i
Cc1ccc2oc(-c3cccc(NC(=O)c4cccc([N+](=O)[O-])c4C)c3)nc2c1,i
Cc1noc(-c2cccc(OC3CN(C(=O)c4cnn(C)c4)C3)c2)n1,i
OCC(O)CNc1nccc(C2(c3ccccc3Cl)CCNCC2)n1 (stereo not given),i
O=c1[nH]c(CN2CCN(Cc3cccs3)CC2)nc2scc(-c3ccc(F)cc3)c12,i
Cc1ccc(NC(=O)Cn2c(-c3ccccc3)nc(C)c(CCO)c2=O)c(C)c1,i
SMILES,KDM5B inh
CCCc1noc(-c2ccn3c(CNC(=O)c4ccc5ccccc5n4)nnc3c2)n1,12.6µM*
COCc1c(C(=O)N[C@H](c2ccc(OC)nc2)C2CC(O)C2)noc1C (stereo not given in full),i
Cc1cc2oc(=O)cc(CN3CCC4(CC3)OCCO4)c2cc1C,i
CN(C)C[C@@H]1CN(c2ncccn2)C[C@H]1NC(=O)c1ccccc1F,28.2µM*
COc1ccc(S(=O)(=O)N2CCCC(Cc3noc(-c4cccnc4)n3)C2)cc1 (stereo not given),i
CN1CCC(Oc2nccnc2N2CCc3ccccc32)C1 (stereo not given),i
CN(C)CCNc1oc(-c2ccc(F)cc2)nc1S(=O)(=O)c1ccc2c(c1)OCCO2,i
CCc1nc2c(c(-c3ccc(OC)cc3)n1)CCN([S+](=O)([O-])c1c(C)noc1C)CC2,i
CCc1ccccc1NC(=O)Cn1c(N2CCC(C)CC2)nc(C)cc1=O,i
Cc1cc(C)n2nc(C(=O)N3CCCC4(CNC(=O)O4)C3)cc2n1 (stereo not given),25.1µM*
N#Cc1ccc(N)c(C(F)(F)F)c1,i
Cc1ccc2nc(-c3ccc(C)c(NC(=O)c4ccc([N+](=O)[O-])cc4)c3)oc2c1,i
COC[C@@H]1CN(C(=O)c2ccc(OC)cc2C)C[C@H]1c1ccncc1,i
COc1ccc(-c2noc([C@@H]3CCCN3C(=O)Cc3ccc(F)cc3)n2)cc1OC,28.2µM*
CCOC(=O)C1(Cc2ccc(F)cc2F)CCCN(S(=O)(=O)c2ccsc2)C1 (stereo not given),i
Cc1ccc(Cl)cc1NC(=O)N1CCCC(Cn2cnc3cccnc32)C1 (stereo not given),i
COc1ccc(CNC(=O)CC2CCN(C(=O)c3cn(-c4ccccc4)nc3C)CC2)cc1,i
Cc1ccc(C)c(-c2cc3c(=O)n(CCNC(=O)c4ccccc4Cl)ccn3n2)c1,i
CCCNc1c(NS(=O)(=O)c2ccccc2)c(=O)oc2ccccc12,i
CCCC(=O)Nc1cccc(C(=O)NC(C(=O)O)c2c(C)n[nH]c2C)c1 (stereo not given),i
Cc1cccc(CN2CCN(S(=O)(=O)c3c(C)noc3C)CC2)c1,i
O=C(NC1CCN(c2cc(-c3ccccc3)[nH]n2)C1)c1ccc(Br)cc1 (stereo not given),i
COc1ccc(OC)c(CN2CCNc3cc(-c4ccccc4)ncc3C2)c1,i
COc1ccc(-c2ccnc3nc(Cc4ccc(F)cc4)nn23)cc1,i
O=C(N[C@H]1CCN2C(=O)c3cc(-c4ccccc4)ccc3NC(=O)[C@H]12)C1CCCC1,i
CCn1c(=O)c2ccnn2c2ccc(C(=O)N3CCN(c4ccccc4)CC3)cc21,i
O=C(Cn1ccn2nc(-c3ccccc3)cc2c1=O)NCc1ccc2c(c1)OCO2,i
